Hits are enriched below; roughly 6% of the tested compounds scored in any of these assays.
Tau fibril FP = tau fibrillization inhibition (FP); K18 P301L tau heparin fibrillization, Alexa594 FP, 6 h; Potency, µM (top dose mostly 57.7 µM), for the others: at the highest dose activity, negative = inhibition, hits mostly inhibitors; 0.39% of 280,000 active; note: nearly all actives have a fitted effect of over 55% in size
Target sequence (P10636 561-689 P618L limits assumed): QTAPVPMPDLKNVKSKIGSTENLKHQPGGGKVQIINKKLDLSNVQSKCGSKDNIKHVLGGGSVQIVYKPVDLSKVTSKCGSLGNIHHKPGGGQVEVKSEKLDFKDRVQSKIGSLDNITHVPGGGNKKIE
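Recombinant K18 P301L […], labeled with Alexa 594 at 0.24 uM over 15 uM unlabeled; heparin inducer 20 uM final; 37 C, 6 hr; FP endpoint.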
Tau fluor counter = counter-screen for tau fibril formation inhibitors; tau K18 P301L Alexa594 fluorescence, heparin fibrillization; Potency, µM (doses to about 57.7 µM), for the others: at the top dose activity change, negative = decrease; 0.93% of 280,000 active; note: nearly all actives have a fitted effect of over 55% in size
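Human tau K18 P301L (15 uM unlabeled, 0.24 uM Alexa 594-labeled) in 100 mM sodium acetate pH 7 with 20 uM heparin, 6 hr at 37 C. ThT 30 uM added, 1 hr ambient; Alexa 594 FP and total fluorescence read at 555/632 nm.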
Sfp inh = Sfp phosphopantetheinyl transferase inhibition; Biochemical Sfp PPTase activity, qHTS; Potency, µM, without a hit: largest response in the series, negative = inhibition, hits mostly inhibitors; 3.5% of 310,000 active;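 note: the enzyme is Sfp with the accession as filed and its product quenches rhodamine fluorescence; 0% = enzyme reaction without inhibitor and -100% = no enzyme wells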
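Buffer: 50 mM Hepes-Na pH 7.6, 10 mM MgCl2, 0.01% Nonidet P-40, 0.01% BSA. Enzyme 15 nM, pre-exposed to compound 15 min; substrates then added and fluorescence change tracked over 30 min.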
PLK1 PBD block = PLK1 (human) polo-box domain binding inhibition; P53350; Plk1 PBD binding of FITC phosphopeptide, fluorescence polarization; Potency, µM, inactives show max response, negative = inhibition, hits mostly inhibitors; 2.8% of 360,000 active; AID 720504; note: series mostly up to about 57 µM; nearly all actives have a fitted effect of over 65% in size
Tau fibril ThT = inhibitors of human tau fibril formation, thioflavin T binding. P10636. recombinant tau K18 P301L (four-repeat tau fragment), heparin-induced fibrillization, ThT fluorescence. Potency, µM (series often up to 57.4 µM), inactives show at the highest dose activity, negative = inhibition, actives largely listed as inhibitors. 2.1% of 270,000 active. AID 1460; note: nearly all actives have a fitted effect of over 55% in size
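In this qHTS, human K18 P301L tau is incubated with compound and heparin for 6 hr at 37 C, and Thioflavin T fluorescence then reports fibril load.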
VDR inh = vitamin D3 receptor (human) inhibition | P11473 | VDR-SRC2-3 peptide fluorescence polarization, 2 h | Potency, µM, without a hit: max response, negative = inhibition, usual class: inhibitors | 0.93% of 400,000 active
Target sequence (P11473 whole entry, looked up): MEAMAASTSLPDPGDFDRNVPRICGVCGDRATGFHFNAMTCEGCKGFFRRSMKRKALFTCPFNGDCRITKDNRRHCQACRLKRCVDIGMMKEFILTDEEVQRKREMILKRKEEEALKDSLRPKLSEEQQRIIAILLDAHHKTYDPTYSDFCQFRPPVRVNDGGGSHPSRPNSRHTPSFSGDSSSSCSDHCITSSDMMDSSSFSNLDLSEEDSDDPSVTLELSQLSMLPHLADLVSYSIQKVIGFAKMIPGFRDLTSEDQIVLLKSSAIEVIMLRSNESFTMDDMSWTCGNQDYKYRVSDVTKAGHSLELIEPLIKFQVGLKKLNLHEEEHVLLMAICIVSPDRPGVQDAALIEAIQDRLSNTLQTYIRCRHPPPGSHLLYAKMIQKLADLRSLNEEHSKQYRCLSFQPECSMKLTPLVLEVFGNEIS
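FP read-out; VDR + SRC2-3 coactivator peptide; 23 nl compound by pintool; 2 h RT incubation; reagents held at 4 deg C, protected from light.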
The depositor's hits bear a star; ? = inconclusive; nt = no result given; ! = not confirmed by another sample. Calls come from the whole dose curve; as a rule, active = well fitted curve in the direction sought with a large enough effect; inconclusive = small, poorly fitted or top-dose-only effect, or another doubt; inactive = no such curve, though single readings can be large; an effect the other way counts as inactive or inconclusive. Unless noted, % is set by controls: 0 for no effect and ±100 for the full control effect; potency is the fitted concentration of half-maximal effect.

SMILES	Tau fibril FP	Tau fluor counter	Sfp inh	PLK1 PBD block	Tau fibril ThT	VDR inh
COc1ccc(CCN)cc1	-5%	1%	21%	nt	-2%	?
Cc1ccc(-n2c(C)cc(/C=C3/C(=O)NC(=O)N(Cc4ccco4)C3=O)c2C)cc1	10%	-19%	?	?	?	-2%
C=C1C(=O)O[C@@H]2C[C@@H](C)[C@@H]3C=CC(=O)[C@@]3(C)[C@@H](OC(=O)CC(=O)O[C@H]3[C@@H]4C(=C)C(=O)O[C@@H]4C[C@@H](C)[C@@H]4C=CC(=O)[C@]43C)[C@H]12	8.9µM*	-18%	22µM*	?	2.8µM*	18µM*
Cc1ccc(-c2cc(-c3ccc(C)cc3)[n+](-c3ccc(C(=O)O)cc3)c(-c3ccc(C)cc3)c2)cc1	nt	nt	nt	-22%	nt	-9%
CC(Cc1ccc(C(C)(C)C)cc1)CN1CCCCC1 (stereo not drawn)	nt	nt	4%	nt	nt	7%
COc1cccc(CSc2nc(-c3ccccc3OC)nc3c2Cc2c(CO)cnc(C)c2O3)c1	-1%	-10%	nt	nt	?	5%
O=C(NC(=O)c1c(F)cccc1F)Nc1ccc(Cl)cc1	-7%	-4%	6%	nt	11%	11%
CCOc1cncc(/C=C/CCNC)c1	nt	nt	-10%	nt	nt	?
CC(C)C(OC(=O)c1ccco1)C(=O)NCc1ccco1 (stereo not drawn)	-8%	1%	2%	27µM*	-16%	-28%
CN(C)c1ccc(C=C2C(=O)NC(=S)NC2=O)cc1	nt	nt	nt	2.7µM*	nt	?
CCCCC1C(=O)NC(=S)N(C)C1=O (stereo not drawn)	nt	nt	nt	-12%	nt	?
CC(C)C[C@H]1C(=O)N2CCC[C@H]2[C@]2(O)O[C@](NC(=O)[C@@H]3C=C4c5cccc6[nH]cc(c56)C[C@H]4N(C)C3)(C(C)C)C(=O)N12	nt	nt	nt	?	nt	79µM*
Cc1cccc(C)c1NC(=O)CN1CCCC1	nt	nt	11%	-11%	nt	-2%
Cc1nn(Cc2ccccc2)c2c1C(c1ccco1)C(C#N)=C(N)O2 (stereo not drawn)	?	-20%	-24%	?	?	1%
Cc1cccc(CN2C(=O)CN=C(c3ccccc3)c3cc(Cl)ccc32)c1	3%	-14%	nt	nt	-15%	6%
N#CC1=C(N)Oc2n[nH]c(-c3cccs3)c2C1c1ccco1 (stereo not drawn)	?	?	?	-25%	16µM*	-5%
O=C(COc1ccc(Cl)cc1)N1CCN(Cc2ccc([N+](=O)[O-])cc2)CC1	-7%	-21%	?	-9%	-16%	-7%
Oc1ccc(C[C@H]2NCCc3cc(O)c(O)cc32)cc1O	nt	nt	71µM*	-9%	nt	0%
CCCCC/C=C\C/C=C\C/C=C\C/C=C\CCCC(=O)NCCO	-1%	-4%	45µM*!	nt	-9%	71µM*!
N#CC1=C(N)Oc2n[nH]c(-c3cccs3)c2C1c1ccsc1 (stereo not drawn)	?	-26%	-3%	27µM*	13µM*	8%
COC(=O)OCC12CCC(O1)C1(C)C(=O)OCC21 (stereo not drawn)	0%	11%	13%	24µM*	3%	?
C[C@]12CC[C@@H]3c4ccc(OC(=O)N(CCCl)CCCl)cc4CC[C@H]3[C@@H]1CC[C@@H]2O	nt	nt	0%	nt	nt	50µM*
CCCCCCCCCCCCCCC[C@@H](O)[C@@H](N)COP(=O)(O)O	3%	2%	-6%	nt	1%	-4%
CCN(CCO)c1ccc(N=Cc2c(O)n(C)c(=S)[nH]c2=O)cc1	-2%	24%	40µM*	20%	nt	-9%
NC(=O)c1ccc(N=Nc2c(O)[nH]c(=O)[nH]c2=O)cc1	2%	1%	14%	nt	9%	nt
SMILES	Tau fibril FP	Tau fluor counter	Sfp inh	PLK1 PBD block	Tau fibril ThT	VDR inh
CCOC(=O)N1CCCN(/[N+]([O-])=N/Oc2ccc([N+](=O)[O-])cc2[N+](=O)[O-])CC1	nt	nt	-5%	nt	nt	?
CN1CCC2(CC1)CCN(C(=O)Oc1ccccc1)CC2	nt	nt	15%	nt	nt	9%
Cc1cc(N2CCNCC2)nc2ccccc12	nt	nt	4%	27µM*	nt	-12%
Cc1ccc(C)c(N2CCN(c3ncnc4onc(C)c34)CC2)c1	-9%	-20%	nt	nt	?	14%
CCCCC/C=C\C/C=C\C/C=C\C/C=C\CCCC(=O)NCCCC(=O)O	-16%	-11%	?	nt	?	28µM*
Cc1nn(Cc2ccccc2)c(C)c1C(=O)OCC(=O)NCc1ccco1	2%	-17%	-20%	0%	-15%	1%
O=C(Nc1ccc(F)cc1)c1c(O)c2c(n(Cc3ccccc3)c1=O)CCCC2	-4%	-13%	5%	27µM*	-10%	-11%
CCn1nc(-c2ccccc2)nc2c(=O)n(C)c(=O)nc1-2	?	-10%	22%	?	16µM*	6%
C=CCN1C[C@@H](C)N([C@H](c2ccc(C(=O)N(CC)CC)cc2)c2cccc(OC)c2)C[C@@H]1C	14%	0%	nt	nt	-8%	-7%
COCC(=O)N1CCC2(CCCN(Cc3ccncc3)C2)CC1	nt	nt	-4%	nt	nt	-7%
C[C@H]1O[C@@H](O[C@H]2[C@@H](O)C[C@H](O[C@H]3[C@@H](O)C[C@H](O[C@H]4CC[C@]5(C)C6CC[C@]7(C)[C@@H](C8=CC(=O)OC8)CC[C@]7(O)C6CC[C@@H]5C4)O[C@@H]3C)O[C@@H]2C)C[C@H](O)[C@@H]1O (stereo partly drawn)	4%	-1%	-2%	nt	?	7%
